PubChem BioAssay AID624168 (Sanford-Burnham Center for Chemical Genomics, 2012)
The campaign covered roughly 360,000 compounds. About 800 (0.22%) were called active. For the sample, actives were picked, then their nearest neighbours and some compounds at random. A number with no mark means an inactive call.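 How the source made its calls: active means activation of at least 8% versus controls, or a plate z-score of at least 8; inactive means the rest.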

Test: compounds raising alpha-dystroglycan glycosylation – uHTS, Pro5-aDG cells, AlphaScreen, primary screen (AID 624168);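 further: Pro5 are CHO cells carrying HIG-tagged alpha-DG that lacks glycosylation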
Conditions: alpha-DG glycosylation AlphaScreen (IIH6), at 10 µM, hits give high values, 0% Pro5, 100% B10-LARGE cell signal

Compared with CN(CC(=O)Nc1cccc(F)c1)C(=O)C1=COCCO1, O=C(NCCN1CCOCC1)Nc1cccc(Cl)c1 is lower in activation: 0.1% for the first, -0.1% for the second.

Compared with Cc1ccc(NC(=O)c2sccc2C)cc1[N+](=O)[O-], O=[N+]([O-])c1ccc(C=Nc2ccc(Cl)cc2Cl)s1 is lower in activation: 0% for the first, -0.4% for the second.

Going from O=C(CN1CCCCC1)NC(=O)Nc1ccccc1F to O=C(CN1CCN(Cc2ccccc2)CC1)Nc1ccc(F)c(F)c1, the activation falls from 0% to -0.1%.

Going from O=C(CCNS(=O)(=O)c1ccc(Br)s1)NCc1ccccc1Cl to COC(=O)C(Cc1c[nH]c2ccccc12)NC(=O)CCNC(=O)c1ccco1 (stereo not given), the activation falls from 0.5% to 0.2%.

Compared with COc1cccc(NC(=O)N(C)C[C@@H]2Oc3ncc(Br)cc3C(=O)N([C@@H](C)CO)C[C@H]2C)c1, COc1ccc(C2c3[nH]c4ccccc4c3C[C@H]3C(=O)N(CC(C)C)CC(=O)N23)c(OC)c1 (stereo not given in full) is higher in activation: 0.2% for the first, 0.3% for the second.

Compared with OC(CN1C2=NCCCN2c2ccccc21)c1ccc(Br)cc1 (stereo not given), OC(COc1ccc(F)cc1Cl)CN1CCc2ccccc2C1 (stereo not given) is lower in activation: 0.6% for the first, 0.1% for the second.

CC(=O)N1CSCC1C(=O)O (stereo not given) and CC(C)(C)OC(=O)N1CCC(C(=O)NNC(=O)c2ccc(Cl)cc2Cl)CC1 are the same in activation: 0.1% for the first, 0.1% for the second.

Compared with O=S(=O)(c1ccc2ccccc2c1)N1CCN(S(=O)(=O)N2CCOCC2)CC1, NC(=O)COC(=O)c1cc(S(=O)(=O)N2CCN(c3ccccc3)CC2)ccc1Cl is lower in activation: 0.1% for the first, -1.4% for the second.

Going from O=C1OCCOC2CCCc3oc(-c4ccccc4)c1c32 (stereo not given) to O=C1C(=O)N(c2ccccc2)c2ccccc21, the activation rises from 0.5% to 2.6%.

CCN(CC(=O)NCc1ccc(Cl)cc1)C(=O)CSc1ccccc1 and O=S1(=O)CC(NCc2ccccc2)C(Nc2ccc(Cl)cc2)C1 (stereo not given) are the same in activation: 0% for the first, 0% for the second.

First: O=S(=O)(c1ccc(Cl)cc1)c1nc(-c2ccccc2F)oc1NCCN1CCOCC1
Second: Cc1nn(Cc2ccc(Cl)cc2)c(Cl)c1/C=N/NC(=O)CNc1ccccc1F
The activation of the first is lower: 0.2% for the first, 0.9% for the second.

First: O=C(/C(=N\O)n1cncn1)c1ccc(Br)cc1Br
Second: CN(C)C(=S)Nc1ccc(Br)cc1Cl
The activation of the first is higher: 0.2% for the first, 0.1% for the second.

Compared with Cc1ccc(C(NC(=O)C2CCN(CCOc3ccc(Cl)cc3Cl)CC2)c2ccccn2)cc1 (stereo not given), O=C(NC(c1ccc(Cl)cc1)c1cnccn1)C1CCN(Cc2ccc(Cl)cc2)CC1 (stereo not given) is lower in activation: 0.4% for the first, 0.1% for the second.

Compared with CCOC(=O)c1cc2sccc2n1Cc1ccc(C#N)cc1, CN1OC(COC(=O)c2ccc(Cl)cc2)CC1c1ccccc1 (stereo not given) is higher in activation: 0% for the first, 0.1% for the second.

Compared with CCOCCCNC(=O)C1(O)c2cc(Br)ccc2NC(=O)N1c1ccc(C)c(C)c1 (stereo not given), CCN(CC)C(=O)C1=C(C)N(Cc2ccc(OC)cc2)C(=O)C(CC(=O)NCc2ccco2)C1 (stereo not given) is higher in activation: -0.2% for the first, -0.1% for the second.

Going from CN1CCCc2cc(C#N)c(=O)[nH]c21 to COc1ccc(F)cc1S(=O)(=O)N1CCCCC1, the activation falls from 0% to -0.1%.

First: COCCN(C(=O)C(C)C)c1nnc(-c2ccc(C(C)(C)C)cc2)s1
Second: CCOc1ccccc1Nc1nnc(SCC(=O)Nc2cc(C)on2)s1
The activation of the first is higher: 0.5% for the first, -0.2% for the second.

Compared with Cc1ccc(OCc2nnc(SC3CCc4ccccc4C3=O)n2C)cc1 (stereo not given), Fc1ccc(OCc2nn3c(Cn4nnc5ccccc54)nnc3s2)cc1 is higher in activation: 0% for the first, 0.5% for the second.

Cc1cc(C)c(S(=O)(=O)n2cc(C(C)C(N)C(=O)O)c3ccccc32)c(C)c1 (stereo not given) and COc1ccccc1N1CCN(C(=O)c2cc(=O)c3cc(C)cc(C)c3o2)CC1 are the same in activation: -0.2% for the first, -0.2% for the second.

Cc1ccc(NS(=O)(=O)c2c(C)[nH]c(C)c2C(=O)N2CCCCC2)c(C)c1 and Cc1c(C(=O)N2CCCC2)c(S(=O)(=O)NCC(C)c2ccccc2)c(C)n1C (stereo not given) are the same in activation: -0.1% for the first, -0.1% for the second.

Going from Cc1ccc(S(=O)(=O)N2CCCCC2)cc1NC(=O)[C@@H]1CCCN1C(=O)c1cccs1 to O=C(C1CCCN(S(=O)(=O)c2ccc([N+](=O)[O-])cc2)C1)N1CCCCC1 (stereo not given), the activation rises from 0.1% to 0.9%.

First: O=C(Nc1cccc(Br)c1)C1CC(=O)N(C2CCCC2)C1 (stereo not given)
Second: O=C(Nc1nnc(S(=O)(=O)N2CCCCCC2)s1)c1cccc(Br)c1
The activation of the first is higher: 0% for the first, -0.2% for the second.

Compared with COc1ccc(OCc2cc(C(=O)N3CCCC3)no2)c2ccccc12, COc1cc(C(C)=O)ccc1OC(=O)CN1C(=O)c2ccccc2C1=O is lower in activation: 0.3% for the first, -0.1% for the second.

First: Cc1ccc(NS(=O)(=O)c2ccc(F)cc2)nc1
Second: O=C(Nc1cc(S(=O)(=O)Nc2ccc(Cl)cc2)ccc1O)c1ccc(F)cc1F
The activation of the first is lower: -0.2% for the first, 0.4% for the second.

Compared with C=CCOc1cccc(CNn2cn[nH]c2=S)c1, Cc1cccc(OCC(O)CN2CCN(S(=O)(=O)c3ccc(C)cc3C)CC2)c1 (stereo not given) is higher in activation: 0% for the first, 0.1% for the second.

Going from CC[C@]12c3[nH]c4cc(CCC(=O)N(C)C)ccc4c3CCN1C(=O)[C@@H](CC(=O)NCC13CC4CC(CC(C4)C1)C3)C[C@@H]2C(=O)N1CCN(C(=O)C2CC2)CC1 to CCOc1ccc(CCNC(=O)CCc2nnc3ccc(N4CCCC4)nn23)cc1OCC, the activation rises from -0.1% to 0.3%.

Going from Cc1cc(=O)oc(C)c1C(=O)NC1CC(C)(C)NC(C)(C)C1 to Cc1cccc(C)c1NC(=O)N1CC=C(n2c(=O)[nH]c3ccccc32)CC1, the activation rises from -0.1% to 0.1%.

COc1ccc(CC(NC(C)=O)C(=O)NC2CCN(C(=O)c3ccc(OC)c(OC)c3)CC2)cc1OC (stereo not given) and COc1ccc(C2(CNC(=O)Cc3ccc(OC)c(OC)c3)CCCC2)cc1 are the same in activation: -0.3% for the first, -0.3% for the second.

Compared with Clc1cc(NC2CCCCC2)ncn1, COc1ccc(Cl)cc1NC(=O)NCC1CCN(Cc2ccccc2F)CC1 is higher in activation: 0.2% for the first, 1% for the second.

Nc1cccnc1Sc1ccccc1 and COc1ccccc1OCCn1c(SCC(N)=O)nc2ccccc21 are the same in activation: 0% for the first, 0% for the second.

First: CC(=O)N/C(=C/c1ccc(OC(F)F)cc1)C(=O)O
Second: COc1ccc(CC(=O)OC(C)C(=O)Nc2ccc(S(N)(=O)=O)cc2)cc1 (stereo not given)
The activation of the first is lower: -0.4% for the first, 0.1% for the second.

Compared with Cc1ccc(S(=O)(=O)N2CCN(CC(=O)N/N=C/c3ccc(Br)s3)CC2)cc1, CC(=O)N(c1ccc2oc(=O)sc2c1)S(=O)(=O)c1ccc(C)cc1 is higher in activation: -0.1% for the first, 0% for the second.

Going from O=S(=O)(N1CCCCC1)N1CCNCC1 to COCCCC1CCN(C(=O)C2CCC(=O)N(C3CCCCCC3)C2)CC1 (stereo not given), the activation falls from 0% to -0.3%.

Going from CC(C)[C@@H](C(=O)O)N(Cc1cccc(CN([C@H](C(=O)O)C(C)C)S(C)(=O)=O)c1)S(C)(=O)=O to Cc1c(C(=O)N(C)CCc2cnn(C)c2)oc2c(F)cccc12, the activation rises from -0.1% to 0.2%.

Compared with Cc1cccc2cc(CN(Cc3cccs3)C(=S)NCc3ccco3)c(=O)[nH]c12, COCCCNC(=S)N(CCN(C)C)Cc1cc2cc3c(cc2[nH]c1=O)OCCO3 is lower in activation: 0% for the first, -0.2% for the second.

First: O=C(CN(c1cc(C(F)(F)F)ccc1Cl)S(=O)(=O)c1ccccc1)NCc1cccnc1
Second: O=C(Nc1ccc(-n2ccnc2P(=O)(O)c2ccccc2)cc1)c1ccccc1Br
The activation of the first is higher: 0.2% for the first, -0.1% for the second.

Compared with COc1ccc(CC(=O)NC2CCSc3ccccc32)cc1OC (stereo not given), COc1ccccc1N1CC(C(=O)Nc2nnc(SCC(=O)NCC3CCCO3)s2)CC1=O (stereo not given) is lower in activation: 0.1% for the first, -0.1% for the second.

COCCc1nn2c(=O)cc(COC(=O)c3cc(OC)c(OC)c(OC)c3)nc2s1 and COc1cccc(C(=O)Nc2nnc(S(=O)(=O)N3CCOCC3)s2)c1 are the same in activation: -0.1% for the first, -0.1% for the second.

Going from Cc1ccc(C(=O)C(=S)N2CCOCC2)cc1 to c1ccc2c(NC3C4CC5CC(C4)CC3C5)nc(N3CCOCC3)nc2c1 (stereo not given), the activation rises from 0% to 0.7%.

With Cc1ccc(NC(=O)CN(C)CC(=O)Nc2cccc(F)c2)cc1[N+](=O)[O-] the activation was 10% (active).
For O=c1ccc2cc(S(=O)(=O)N3CCN(c4ccccc4)CC3)ccc2o1, the activation was 8.4% (active).
For c1ccc2cc3c(NCCN4CCOCC4)ccnc3cc2c1, the activation was 9% (active).
In the case of O=C(NC(c1ccc(-c2ccccc2)cc1)c1cnccn1)C1CCN(CCOc2ccc(Cl)cc2Cl)CC1 (stereo not given), the activation is reported as 7.1% (active).
With CC(C)c1cc(Cn2c3ccccc3c(=O)n2C(C)Cn2cc(C3CC3)nn2)on1 (stereo not given) the activation was 6.8% (active).
In the case of COc1ccccc1N1CCN(C(=O)c2cc(-c3ccc(Br)cc3)on2)CC1, the activation is reported as 9.8% (active).
With Cc1cccc(CN2CCC(CNC(=O)Nc3ccc(F)c(Cl)c3)CC2)c1 the activation was 5.2% (active).
For Cc1ccc(OCC(O)CN2CCN(CC(O)COc3ccc(C)cc3Cl)CC2)c(Cl)c1 (stereo not given), the activation was 3.9% (active).
With CC(C)(C)c1cc(C(=O)N/N=C/c2ccc([N+](=O)[O-])s2)n[nH]1 the activation was 2.7% (active).
In the case of Cc1ccccc1NCC(=O)N/N=C\c1ccc([N+](=O)[O-])s1, the activation is reported as 9.3% (active).
For Cc1cc(C)c2[nH]c(=O)c(CN(Cc3ccccc3)C(=S)NCCCN(C)C)cc2c1, the activation was 8.7% (active).
In the case of O=C(c1cccnc1)N(c1cc2sc(=O)oc2c2ccccc12)S(=O)(=O)c1ccccc1, the activation is reported as 8.9% (active).
In the case of COc1ccc(CC(=O)Nc2nc(-c3ccc(F)c(F)c3)cs2)cc1OC, the activation is reported as 2.7% (active).
For COc1cccc(C(=O)Nc2nnc(S(=O)(=O)N3CCCCC3)s2)c1, the activation was 10.9% (active).
In the case of CCOc1ccccc1Nc1nnc(SCC(=O)NCC2CCCO2)s1 (stereo not given), the activation is reported as 5.2% (active).
For NC1=CC(=O)C(=O)c2cccnc21, the activation was 4.9% (active).
In the case of CC(C)OC(=O)CN1C(=O)C(=O)c2ccccc21, the activation is reported as 14.6% (active).
